PubChem BioAssay (NCATS)
Records with an inconclusive call do not appear. A number with no mark means an inactive call. Active and inactive are the calls of the source. The call rests on the fitted dose curve; in most records, active means well fitted inhibition curve with a large enough effect; inconclusive means small, poorly fitted or top-dose-only effect; inactive means flat fitted curve, though single readings scatter.

What follows are compounds tested against Voltage-gated inwardly rectifying potassium channel KCNH2 (Homo sapiens) (UniProt Q12809) (assay: qHTS Assay for Small Molecule Inhibitors of the Human hERG Channel Activity (AID 588834;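 further: lower thallium flux fluorescence means stronger hERG block; nearly all actives have a fitted effect of over 50% in size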; on activity change, negative = inhibition: top concentration of the series differs between compounds)). Conditions: U2OS BacMam hERG, FluxOR thallium flux fluorescence; series mostly up to 46.1 µM; activity change, negative = inhibition: at the top concentration.
Outline: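 U2OS cells BacMam-transduced with hERG, 2000 cells/well, compound ~10 min at 37 °C before stimulation buffer. FluxOR thallium flux fluorescence read kinetically on FDSS; decrease indicates block; AC50 from Hill fits.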
On the % scale 0 is the no-effect control and ±100 the full control effect; potency means the concentration at half of the fitted maximal effect.

Sequence of Voltage-gated inwardly rectifying potassium channel KCNH2 (Homo sapiens) (Q12809 whole entry, looked up): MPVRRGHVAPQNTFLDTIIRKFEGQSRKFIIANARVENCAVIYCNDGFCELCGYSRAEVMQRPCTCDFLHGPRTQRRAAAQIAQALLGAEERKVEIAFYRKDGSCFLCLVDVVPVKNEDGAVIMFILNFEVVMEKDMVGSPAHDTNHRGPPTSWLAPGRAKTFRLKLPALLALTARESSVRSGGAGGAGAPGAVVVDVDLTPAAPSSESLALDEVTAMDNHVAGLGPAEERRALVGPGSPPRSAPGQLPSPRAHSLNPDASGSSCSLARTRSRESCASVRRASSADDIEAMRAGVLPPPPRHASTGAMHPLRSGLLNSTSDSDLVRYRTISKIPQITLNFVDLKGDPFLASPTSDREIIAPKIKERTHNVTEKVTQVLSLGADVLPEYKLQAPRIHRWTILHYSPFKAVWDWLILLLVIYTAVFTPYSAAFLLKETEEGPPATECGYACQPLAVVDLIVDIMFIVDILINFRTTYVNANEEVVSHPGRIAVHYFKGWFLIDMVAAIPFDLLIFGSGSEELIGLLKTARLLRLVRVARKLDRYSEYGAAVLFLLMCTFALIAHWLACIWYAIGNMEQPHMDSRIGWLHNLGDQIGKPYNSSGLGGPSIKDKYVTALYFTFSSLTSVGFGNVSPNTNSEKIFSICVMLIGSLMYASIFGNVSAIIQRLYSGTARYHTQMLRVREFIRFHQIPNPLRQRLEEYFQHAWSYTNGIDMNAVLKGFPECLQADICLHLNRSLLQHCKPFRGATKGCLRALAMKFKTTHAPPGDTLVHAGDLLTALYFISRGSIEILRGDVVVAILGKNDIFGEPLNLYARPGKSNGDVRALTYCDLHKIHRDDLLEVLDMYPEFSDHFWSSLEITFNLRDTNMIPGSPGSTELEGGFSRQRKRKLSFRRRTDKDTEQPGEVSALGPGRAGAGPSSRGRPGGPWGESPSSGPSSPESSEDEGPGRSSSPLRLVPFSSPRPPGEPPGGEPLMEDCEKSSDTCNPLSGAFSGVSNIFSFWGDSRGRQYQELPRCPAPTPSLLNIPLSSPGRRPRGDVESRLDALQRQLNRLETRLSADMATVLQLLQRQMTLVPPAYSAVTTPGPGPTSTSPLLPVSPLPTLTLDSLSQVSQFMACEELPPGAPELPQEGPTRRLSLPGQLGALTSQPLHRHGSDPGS

Structure (SMILES) | activity change, negative = inhibition | Potency
CC[N+](C)(CC)CCOC(=O)C(O)(c1ccccc1)c1ccccc1 | 1.71% | 
O=C(CS(=O)C(c1ccccc1)c1ccccc1)NO (stereo unspecified) | 14.2% | 
CN(C)CCCCCCN(C)C (tested in a mixture with another compound) | 15.1% | 
COC(=O)N1CCN(C(=O)Cc2ccc(Cl)c(Cl)c2)C(CN2CCCC2)C1 (stereo unspecified) |  | 11.2 µM (active)
C#CCN1CC(=O)N(COC(=O)C2C(C=C(C)C)C2(C)C)C1=O (stereo unspecified) | 5.66% | 
C/C(O)=C(\C#N)C(=O)Nc1cc(Br)ccc1Br | 9.94% | 
COc1ccc2c3c1O[C@H]1C(=O)CC[C@H]4[C@@H](C2)N(C)CC[C@]314 | 5.08% | 
CN(N=O)c1cc(O)ccc1O | 12.7% | 
Cc1cc(C)cc(C(=O)OC2C[C@H]3CC[C@@H](C2)N3C)c1 (stereo partly specified) |  | 3.98 µM (active)
CCN(CC)C(=O)/C(Cl)=C(\C)OP(=O)(OC)OC | 5.53% | 
CCC(N)Cc1c[nH]c2ccccc12 (stereo unspecified) | 1.52% | 
COc1ccc(CNC(=O)/C=C/c2ccc3[nH]cc(CCN(C)C)c3c2)cc1 |  | 11.2 µM (active)
C#CC(C)(O)CC (stereo unspecified) | 10.4% | 
N[C@@H](CCl)C(=O)O | 5.27% | 
CN[C@H]1C[C@@H](N)[C@H](O)[C@@H](O[C@@H]2O[C@H](CO)[C@H](O)[C@@H]3OC4(O[C@H]23)O[C@H](C(N)CO)[C@H](O)[C@H](O)[C@H]4O)[C@@H]1O (stereo partly specified) | 1.51% | 
C[C@]12CC[C@H]3[C@@H](CC[C@@]45O[C@@H]4C(O)=C(C#N)C[C@]35C)[C@@H]1CC[C@@H]2O | 17.6% | 
O=c1ccc2cc(O[C@@H]3O[C@H](CO)[C@@H](O)[C@H](O)[C@H]3O)c(O)cc2o1 | -9.33% [at 20.6 µM] | 
C[N+](C)(C)CC#CCN1CCCC1=O | 9.74% | 

Structure (SMILES) | activity change, negative = inhibition | Potency
CC(=O)O[C@H]1CC[C@H]2[C@@H]3CCC4=CC(=O)CCC4=C3C=C[C@]12C | 11% | 
CCN(CC)c1ncnc2c1ncn2[C@@H]1O[C@H](COP(=O)(O)OP(=O)(O)C(Br)(Br)P(=O)(O)O)[C@@H](O)[C@H]1O | 4.99% | 
F/C(COc1ccc2c(c1)[nH]c1ccccc12)=C1/CN2CCC1CC2 |  | 22.4 µM (active)
CC(C)(C)c1o[nH]c(=O)c1CC(N)C(=O)O (stereo unspecified) | 9.52% | 
CC(Cc1ccccc1)NC=O (stereo unspecified) | 7.23% | 
O=P(O)(O)C(Cl)(Cl)P(=O)(O)O | 5% | 
CN(N=O)c1ccc(O)c(O)c1 | -4.18% | 
Cc1[nH]c2ccc(O)cc2c1CCN | 0.774% | 
Cc1c2ccncc2c(C)c2c1[nH]c1ccccc12 |  | 20 µM (active)
COC(COC(N)=O)C1=C(N2CC2)C(=O)C(C)=C(N2CC2)C1=O (stereo unspecified) | -13.6% | 
COC1=CC=C2[C@H]3Cc4ccc(OC)c5c4[C@@]2(CCN3C)[C@H]1O5 | -2.06% [at 20.6 µM] | 
Clc1ccc(C2(Cn3cncn3)OCCO2)c(Cl)c1 | 21.3% | 
C[C@]12Cc3cn4c(nc3C=C1CCC1C2CC[C@@]2(C)[C@H]1CC[C@@]2(O)C#N)nc1ccccc14 (stereo partly specified) |  | 2 µM (active)
NCC(CP(=O)(O)O)c1ccc(Cl)cc1 (stereo unspecified) | 18.7% | 
CN(C)[C@H](Cc1ccccc1)c1ccccc1 | 3.69% | 
O=C(CCl)c1ccc(Oc2ccc(C(=O)CCl)cc2)cc1 | 1.33% | 
Cc1o[nH]c(=O)c1CC(N)C(=O)O (stereo unspecified) | 19.3% | 
S=C(S)N1CCNCC1 | -4.1% | 
